High-throughput results from PubChem.
The list is not random: actives were taken first. Their share in the collection is about 21%.
Cycloheximide cs – affects cycloheximide protein synthesis inhibition readout, counter-screen; max response, %; 300,000 compounds, 12% hits; cell reporter, cycloheximide protein synthesis inhibition counterscreen; in the data active means max response mostly above about 13%, no sharp cut-off; inactive means mostly below about 14%; further: read at 38.3 µM for the half of the compounds with a filed dose
Pf growth 48h – inhibits P. falciparum growth in the first generation, 48 h | 310,000 compounds, 5.9% hits | P. falciparum luciferase growth in erythrocytes, 48 h | AID 504832 | Potency, µM (titrated, usually from 28.7 µM), most hits filed as inhibitors
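In quantitative HTS format, infected erythrocytes bearing luciferase-reporter parasites were treated for a single generation at 37 C. Luminescence after adding detection reagent served as the growth measure.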
Pf growth 96h – P. falciparum growth inhibition at 96 hour, primary screen for plastid delayed-death inhibitors; P. falciparum luciferase reporter growth, 96 h; 320,000 compounds, 6.9% hits; AID 504834; Potency, µM (doses to about 28.7 µM), actives largely listed as inhibitors
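Two parasite generations (96 h, 37 C, 5% CO2) of compound exposure in infected erythrocytes (0.05% parasitemia, 2% hematocrit). Luciferase-reporter P. falciparum; decreased luminescence indicates inhibited growth, aimed at apicoplast-acting delayed death.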
NS1 inh – blocks influenza NS1 protein function; AID 2326; 270,000 compounds, 0.4% hits; Potency, µM (highest dose often 46.1 µM); calls by dose curve; further: actives are rising curves; nearly all actives have a fitted effect of over 50% in size
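Growth recovery, yeast-based: influenza A NS1 expressed in S. cerevisiae causes slow growth, and suppressors are detected by OD600. The parent strain without NS1 is used as positive control.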
Shiga inhibitor – inhibitors of Shiga toxin in Vero cells | Vero cells, Shiga toxin protein synthesis inhibition reporter | 290,000 compounds, 9.2% hits | AID 2315 | inhibition, % at 38.7 µM; in the data active means inhibition mostly above about 28%, no sharp cut-off; inactive means mostly below about 43%
Giardia FBPA inh – blocks Giardia fructose-bisphosphate aldolase activity. 290,000 compounds, 0.71% hits. A8B2U2. Potency, µM (doses to about 59.6 µM), actives largely listed as inhibitors. purified Giardia FBPA; further: nearly all actives have a fitted effect of over 55% in size
Target sequence (A8B2U2 whole entry, looked up): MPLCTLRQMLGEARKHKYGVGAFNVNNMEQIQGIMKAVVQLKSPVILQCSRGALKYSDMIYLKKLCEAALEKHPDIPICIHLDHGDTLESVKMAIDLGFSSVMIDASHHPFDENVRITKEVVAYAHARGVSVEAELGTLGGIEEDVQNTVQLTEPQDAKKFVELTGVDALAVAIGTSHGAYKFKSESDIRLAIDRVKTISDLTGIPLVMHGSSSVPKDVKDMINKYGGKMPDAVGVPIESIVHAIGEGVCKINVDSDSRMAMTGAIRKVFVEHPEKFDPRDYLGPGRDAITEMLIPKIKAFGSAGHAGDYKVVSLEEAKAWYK
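Giardia FBPA (40 nM reagent) was preincubated 10 min at RT with compound (up to 57.5 uM final), then substrate plus GAPDH/TPI/NAD/arsenate coupling system with diaphorase/resazurin was added; resorufin fluorescence (525/598 nm) was read after 20 min.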
A number is an active result; n = inactive; u = inconclusive; x = no result shown; [ ] = another dose, or the depositor's remark. Unless noted, the call rests on the fitted dose curve; in most records, active means well fitted curve in the direction sought with a large enough effect; inconclusive means small, poorly fitted or top-dose-only effect, or another doubt; inactive means no such curve, though single readings can be large; an effect the other way counts as inactive or inconclusive.

SMILES | Cycloheximide cs | Pf growth 48h | Pf growth 96h | NS1 inh | Shiga inhibitor | Giardia FBPA inh
O=C(NCCc1ccco1)C(=O)NCC1CCCN1S(=O)(=O)c1ccccc1 (configuration not stated) | x | n | u | x | x | x
Cn1c(=O)n(C/C=C/c2ccccc2)c(=O)c2c1nc1n2CCCN1c1ccc(F)cc1 | n | 11.7µM | u | n | n | n
O.O.O.O.O.O.O.O=S(=O)([O-])[O-].[Co+2] | x | 6.7µM | 1.7µM | x | x | x
O=C(NCc1nnc2c(C(F)(F)F)cc(Cl)cn12)c1ccc2c(c1)OCO2 | n | n | n | n | n | n
COc1ccccc1CNC(=O)C(=O)NCC1CCCO1 (configuration not stated) | 23.9 | n | 5.86µM | n | 61.8 | n
c1ccc([P+](CC[P+](c2ccccc2)(c2ccccc2)c2ccccc2)(c2ccccc2)c2ccccc2)cc1 | x | x | x | n | x | x
Cc1ccc(C(=O)N2CCN(c3ccc(NC(=O)Cc4ccccc4)cc3)CC2)cc1 | n | u | n | n | n | x
CCOC(=O)C1=C(CC)Nc2ccccc2N=C1NC(=O)c1cc(C)on1 | x | n | n | x | x | x
CCOc1ccc(C2NC(=O)Cc3cc(OC)c(OC)cc32)cc1 (configuration not stated) | n | n | u | n | n | n
O=S1(=O)[C@H]2C[C@@H]3C=C[C@@]2(CN1Cc1ccc(F)cc1)O3 | n | n | n | n | n | n
CCN(CC)S(=O)(=O)c1ccc(Nc2cc(C)nc3ncnn23)cc1 | n | 14.7µM | u | n | n | n
Nc1nc(CN2CCC(Cc3ccccc3)CC2)nc(Nc2ccccc2)n1 | n | x | 7.38µM | n | n | n
Cc1ccc(O)c(-c2cc(-c3cccc(F)c3)n[nH]2)c1 | 24.2 | 8.28µM | x | n | n | n
COc1cccc(CN2CCC(CO)(CC3CCCCO3)CC2)c1 (configuration not stated) | n | n | 9.3µM | n | n | n
O=C(O)c1ccc(Nc2cnc3ccccc3n2)cc1 | 38.1 | n | n | n | n | n
Cc1ccc(NC(=O)c2cc(-c3ccccc3O)n[nH]2)cc1Cl | n | u | u | n | n | n
Nc1ccccc1C(=O)NCC1(c2ccccc2)CCCC1 | n | n | n | n | n | n
O=C(Cc1ccc(Cl)cc1)Nc1ccc(Cl)cn1 | 44.3 | n | n | n | 67.0 | n
Nc1ccc2nc3c(=O)n(C4CCCCC4)c(=O)[nH]c3nc2c1 | 39.9 | n | n | n | 77.9 | u
O=C1C=C(c2cc(F)ccc2F)C[C@@H](c2ccc(Cl)cc2)C1 | x | 3.7µM | u | x | x | x
CCCCN1C2=NCCCN2c2cc(C)c(C)cc21 | n | 13µM | 13µM | n | n | n
CCNc1oc(COc2cccc(C)c2)nc1C#N | 23 | n | u | n | n | n
CCN(CC)S(=O)(=O)c1cccc(NC(=O)c2ccc(C#N)cc2)c1 | n | u | u | x | n | n
O=C(C1CC1)N1CCN(c2ccnc3cc(Cl)ccc23)CC1 | n | n | 7.4µM | x | n | n
COc1ccc(-c2ccc(SCc3ccccn3)nn2)cc1OC | 28.8 | n | 2.62µM | x | n | u
SMILES | Cycloheximide cs | Pf growth 48h | Pf growth 96h | NS1 inh | Shiga inhibitor | Giardia FBPA inh
Cc1cc(=O)oc2cc(NC(=O)C(C)Oc3cccc(Cl)c3)ccc12 (configuration not stated) | x | u | n | x | x | x
CC(C)Oc1cccc(C(=O)C2CCCN(Cc3ccc4nonc4c3)C2)c1 (configuration not stated) | n | n | n | n | n | n
CCOC(=O)c1cnc(SCc2ccc(C)cc2)nc1N | 32.9 | n | 0.0522µM | n | 106.5 | n
O=C(CCS(=O)(=O)c1ccc(Cl)cc1)NCCN1C(=O)S/C(=C\c2ccccc2F)C1=O | 34 | n | n | n | 67 | n
O=[N+]([O-])c1ccc(N2CCN(CCO)CC2)cc1Sc1ccccn1 | n | n | u | n | n | n
Cc1cc(Cl)ccc1OC(C)C(=O)O (configuration not stated) | n | n | n | n | n | n
O=C1c2ccccc2NC2(CCCC2)N1O | 16 | x | n | n | 53 | u
Cc1ccccc1Cc1ccc(Cl)nn1 | n | 10.4µM | n | x | n | n
Cc1ccc(Nc2cc(C)c(O)c(C)c2)cc1 | n | n | u | n | n | u
COc1ccc(N2CC(C)Cn3c2nc2c3c(=O)n(Cc3ccc(F)cc3)c(=O)n2C)c(OC)c1 (configuration not stated) | n | u | x | n | n | n
Cc1cccc(Cn2c(=O)c3c(nc4n3CCCN4Cc3ccccc3)n(C)c2=O)c1 | n | 13.1µM | x | n | n | n
O=C(NCc1ccco1)/C(=C\c1cccs1)NC(=O)c1ccco1 | n | n | 4.15µM | x | n | n
COc1ccc(Cl)cc1NC(=O)c1noc2c1CCCC2 | 18.6 | n | n | x | 51.0 | n
COc1ccc(N2CCCn3c2nc2c3c(=O)n(Cc3ccccc3F)c(=O)n2C)cc1 | n | n | u | n | n | n
CCOC(=O)C1=C(CSc2nc3c(cc2C#N)CN(C)CC3)OC(N)=C(C#N)C1c1ccccc1 (configuration not stated) | n | u | n[5.75 µM] | n | n | n
Cc1cccc(OC2(c3ccccc3)OC(=O)c3ccccc32)c1C (configuration not stated) | n | u | 9.28µM | n | n | n
CC(C)CCNC(=O)C(c1ccncc1)N(CC1CCCO1)C(=O)Cn1nnc(-c2ccc(F)cc2)n1 (configuration not stated) | n | u | n | n | n | n
COc1ccc(C(CNC(=O)c2ccc(NS(=O)(=O)c3ccc(F)c(C)c3)cc2)N2CCOCC2)cc1 (configuration not stated) | x | 10µM | n | x | x | x
CCOC(=O)c1cnc(SCC(=O)c2ccc(Cl)cc2)nc1N | n | x | n | n | n | n
COc1ccc(-c2ccc(SCC(=O)c3ccccc3)nn2)cc1OC | n | n | n | x | n | n
Cc1cc(Cl)c2oc(C(=O)NCCC3CCCCO3)c(C)c2c1 (configuration not stated) | n | n | n | n | 86.8 | x
O=C(CN(CCN1CCOCC1)C(=O)Cn1nnc(-c2ccc(F)cc2)n1)NC1CCCCC1 | n | x | 6.6µM | n | n | n
COc1ccc(C2=NN3C(C2)c2ccccc2OC3c2cccs2)cc1 (configuration not stated) | 58.9 | n | u | n | 62.5 | n
CCc1ccc(Nc2cc(C(=O)NCCCN3CCOCC3)c3ccccc3n2)cc1 | n | x | 5.22µM | n | n | n
C=CCNC(=O)N[C@@H](Cc1ccccc1)C(=O)OC | n | u | u | n | n | n
CN(C)S(=O)(=O)Oc1cccc(C(=O)Nc2cccc(Cl)c2)c1 | 38.1 | n | n | n | 66.5 | n
CCOC(=O)CNc1c(-c2ccccc2)nc2ccc(Cl)cn12 | n | n | n | n | n | x
CCOC(=O)N1CCN(c2nc(-c3ccc(F)cc3)cs2)CC1 | 22.5 | n | n | n | 48.2 | n
O=C(CSc1nnc(CNC(=O)c2c(F)cccc2F)o1)NCCc1ccccc1 | n | n | n | n | n | n
Cc1ccc(C)c(OCCn2cc(/C=C(\C#N)C(=O)NCc3cccs3)c3ccccc32)c1 | n | 4.65µM | 3.29µM | n | n | n
